In PubChem BioAssay (Tox21):
Calls of active or inactive are those of the source. The call rests on the fitted dose curve; in most records, active means well fitted curve in the direction sought with a large enough effect in the repeat runs; inconclusive means weak or mixed curves; inactive means flat fitted curve, though single readings scatter.
On the % scale 0 is the no-effect control and ±100 the full control effect.

Assay: qHTS assay to test for compound auto fluorescence at 590 nm (red) in HEK293 cell free culture (AID 720683)
Details: cell-free medium autofluorescence, Ex540/Em590 red; series mostly up to 46 µM; fluorescence, % of fluorescent control: at the top concentration
Text: U.S. Tox21 Program National Center for Advancing Translational Sciences [NCATS] NIH Chemical Genomics Center [NCGC] U.S. Environmental Protection Agency [EPA] National Institutes of Environmental Health Sciences [NIEHS] National Toxicology Program [NTP] U.S. Food and Drug Administration [FDA] Tox21 Assay Overview: Compound auto fluorescence often interferes with screening of the compound library against various biological targets and signaling pathways. Some of these compounds may have fluorophoric properties. Such properties may interfere with the assay outputs resulting in false positives and/or negatives. To decrease such complications and ensure the compound activities are relevant in terms of biological response, the Tox21 10K compound library was screened for auto fluorescence. From the fluorophores used as reporter signals in our screening assays, the auto fluorescence equivalencies of compounds against three fluorophores have been evaluated: Triamterene, Fluorescein and Rose Bengal sodium for blue, green and red fluorescence, respectively. The fluorescence intensities were measured using Excitation/Emission wavelengths at 405/460nm, 485/535nm and 540/590nm for blue, green and red labels, respectively. This assay includes the red fluorescence data.
Tox21 Assay Protocol Summary: 5 uL of culture medium (DMEM containing 10% FBS) per well was dispensed into black wall/clear bottom 1536-well plates using a Multidrop Combi Dispenser (ThermoFisher Scientific, Waltham, MA). After 23 nL compound or DMSO vehicle was transferred into assay plate by a pintool work station (Kalypsys, San Diego, CA), fluorescence intensities in the assay plates were measured by an Envision (PerkinElmer, Shelton, CT) plate reader using three labels for measuring blue, green and red fluorescence at […] 460, 535 and 590nm respectively.
In the case of `C#C[C@]1(OC(=O)CCCCCC)CC[C@H]2[C@@H]3CCC4=CC(=O)CC[C@@H]4[C@H]3CC[C@@]21C`, the “fluorescence, % of fluorescent control” value is reported as 0.222% (inactive).
In the case of `COc1cc(C[C@H](C)N)c(OC)cc1Br`, the “fluorescence, % of fluorescent control” value is reported as -0.467% [at 95.7 µM] (inactive).
In the case of `CN1CCN=C(c2ccccc2)c2cc(Cl)ccc21`, the “fluorescence, % of fluorescent control” value is reported as -0.217% (inactive).
In the case of `CC(=O)O[C@H]1C[C@H](O[C@H]2[C@@H](O)C[C@H](O[C@H]3[C@@H](O)C[C@H](OC4CC[C@@]5(C)C(CC[C@@H]6[C@@H]5CC[C@]5(C)[C@@H](C7=CC(=O)OC7)[C@@H](O)C[C@]65O)C4)O[C@@H]3C)O[C@@H]2C)O[C@H](C)[C@H]1O[C@@H]1O[C@H](CO)[C@@H](O)[C@H](O)[C@H]1O` (stereo partly specified), the “fluorescence, % of fluorescent control” value is reported as 0.0809% (inactive).
In the case of `C[C@]12CC[C@H]3[C@@H](CCC4=CC(=O)CC[C@@]43C)[C@@H]1CC[C@@H]2OC(=O)CCc1ccccc1`, the “fluorescence, % of fluorescent control” value is reported as 0.708% [at 91.3 µM] (inactive).
In the case of `CC[C@@H](O)C(C[C@@H](C)N(C)C)(c1ccccc1)c1ccccc1`, the “fluorescence, % of fluorescent control” value is reported as -0.24% [at 95.7 µM] (inactive).
For `Cc1ccc2c(c1)[C@]13CCCC[C@@H]1[C@H](C2)N(C)CC3`, the “fluorescence, % of fluorescent control” value was -0.294% (inactive).
In the case of `CCC(=O)O[C@H]1[C@@H](N2CCCCC2)C[C@H]2[C@@H]3CC[C@H]4C[C@H](OC(C)=O)[C@@H](N5CCCCC5)C[C@]4(C)[C@H]3CC[C@@]21C`, the “fluorescence, % of fluorescent control” value is reported as -0.035% (inactive).
With `CCC(=O)O[C@](Cc1ccccc1)(c1ccccc1)[C@H](C)CN(C)C` the “fluorescence, % of fluorescent control” value was -0.0608% [at 91.3 µM] (inactive).
For `Clc1ccc([C@@H]2C[C@H]3CC[C@@H]2N3)cn1`, the “fluorescence, % of fluorescent control” value was 0.0684% [at 91.3 µM] (inactive).
For `CN1C2CCC1CC(OC(c1ccccc1)c1ccc(Cl)cc1)C2` (stereo unspecified), the “fluorescence, % of fluorescent control” value was -0.116% (inactive).
